Source: the supplement of paper PMC13380429

What was measured:
[1] = test system: Vero E6 infected with SARS-CoV-2; assay: morphology score (similarity to uninfected cells); higher = more like uninfected cells; conditions: 24 h
[2] = test system: Vero E6 infected with SARS-CoV-2; assay: SARS-CoV-2 infection rate relative to infected DMSO; higher = more infection, active = 60 or less; conditions: 24 h

Compound	morphology score [1]	SARS-CoV-2 infection rate [2]
CN(C)[C@@H]1CCc2[nH]c3ccc(NC(=O)c4ccc(F)cc4)cc3c2C1 (10 µM)	0.438	70.5% (inactive)
COc1ccc2c(C)nc(Nc3nc(C)c(C)c(O)n3)nc2c1 [madrasin] (10 µM)	0.0439	107% (inactive)
CC(=O)NC[C@H]1CN(c2ccc(N3CCOCC3)c(F)c2)C(=O)O1 [linezolid] (10 µM)	0.0235	112% (inactive)
CO/N=C(\C(=O)N[C@@H]1C(=O)N2C(C(=O)[O-])=C(C[n+]3ccn4ncccc43)CS[C@H]12)c1nsc(N)n1 [cefozopran] (10 µM)	0.0209	112% (inactive)
CC(=O)NS(=O)(=O)c1ccc(N)cc1 [sulfacetamide] (10 µM)	0.147	100% (inactive)
CC(C(=O)O)c1cccc(Oc2ccccc2)c1 (configuration not stated) [fenoprofen] (10 µM)	0.0202	108% (inactive)
CN(C)CCCN1c2ccccc2CCc2ccccc21 [imipramine] (10 µM)	-0.0385	92.5% (inactive)
NC(N)=Nc1nc(CSCC/C(N)=N/S(N)(=O)=O)cs1 [famotidine] (10 µM)	-0.0119	106% (inactive)
[O-][n+]1ccccc1[S-].[O-][n+]1ccccc1[S-].[Zn+2] [pyrithione-zinc] (10 µM)	0.0399	91.5% (inactive)
Nc1nc(N)c2nc(-c3ccccc3)c(N)nc2n1 [triamterene] (0.833333 µM)	-0.174	118% (inactive)
N[C@@H](CCC(=O)N[C@@H](CS)C(=O)NCC(=O)O)C(=O)O [glutathione] (10 µM)	-0.0349	108% (inactive)
O=C(NCCS(=O)(=O)c1ccc(C(F)(F)F)cn1)c1ccc(Cl)cc1 (10 µM)	0.178	99% (inactive)
CCCCCCCCCC(=O)O[C@H]1CC[C@H]2[C@@H]3CCC4=CC(=O)CC[C@@H]4[C@H]3CC[C@]12C [Nandrolone decanoate] (10 µM)	-0.019	103% (inactive)
Cc1ccc2c(c1)c1c3n2CCNC3CCC1 (configuration not stated) [pirlindole] (10 µM)	0.0112	106% (inactive)
Cc1ccc(NC(=O)C(C)C)cc1C1CCN(Cc2ccc(Oc3ccc(F)c(F)c3)cc2)CC1 (0.833333 µM)	0.375	90.5% (inactive)
CC[C@H]1OC(=O)C[C@@H](O)[C@H](C)[C@@H](O[C@@H]2O[C@H](C)[C@@H](O[C@H]3C[C@@](C)(O)[C@@H](O)[C@H](C)O3)[C@H](N(C)C)[C@H]2O)[C@@H](CC=O)C[C@@H](C)C(=O)/C=C/C(C)=C/[C@@H]1CO[C@@H]1O[C@H](C)[C@@H](O)[C@@H](OC)[C@H]1OC (0.833333 µM)	-0.000376	81% (inactive)
CNC(=O)[C@@H](Cc1ccccc1)N(C)C(=O)[C@@H](Cc1ccc2ccccc2c1)N(C)C(=O)/C=C/CC(C)(C)N [tabimorelin] (10 µM)	-0.00047	112% (inactive)
CC(C)Cc1ccc([C@@H](C)C(=O)NCCO)cc1 (racemic) [mabuprofen] (10 µM)	0.127	109% (inactive)
O=C(O)CC/C=C\C[C@@H]1CO[C@H](c2ccccc2Cl)O[C@@H]1c1ccccc1O (racemic) (10 µM)	-0.000999	106% (inactive)
O=C(Nc1cccnn1)N1CCC(=Cc2cccc(Oc3ccc(C(F)(F)F)cn3)c2)CC1 (10 µM)	0.00817	104% (inactive)
CC=CC1=C(C(=O)O)N2C(=O)[C@@H](NC(=O)[C@H](N)c3ccc(O)cc3)[C@H]2SC1 (mixture of isomers) [cefprozil] (10 µM)	0.273	99% (inactive)
CCNC(=O)c1noc(-c2cc(C(C)C)c(O)cc2O)c1-c1ccc(CN2CCOCC2)cc1 (0.833333 µM)	0.0632	94% (inactive)
CC(CCc1ccccc1)NC(C)C(O)c1ccc(O)cc1 (configuration not stated) [buphenine] (10 µM)	-0.137	114% (inactive)
O=S1(=O)c2cccc3cccc(c23)N1CCCN1CCN(c2ccc(F)cc2)CC1 [fananserin] (10 µM)	-0.0356	108% (inactive)
CC(C)C(=O)OC[C@@]1(N=[N+]=[N-])O[C@@H](n2ccc(N)nc2=O)[C@H](OC(=O)C(C)C)[C@@H]1OC(=O)C(C)C [balapiravir] (10 µM)	0.0882	88% (inactive)
Cc1ccc(S(=O)(=O)c2ccc([N+](=O)[O-])o2)cc1 (0.833333 µM)	0.215	68% (inactive)
